Screens deposited in PubChem BioAssay by National Center for Advancing Translational Sciences (NCATS).
Hits are enriched below; roughly 1.7% of the tested compounds scored in any of these assays.
GLP1R inv ag – inverse agonists of human GLP-1 receptor; P43220; HEK293 GLP-1R CRE-luciferase, luminescence, 24 h; GLP-1R form is constitutively active; Potency, µM (series often up to 38.3 µM), for inactives: at the highest dose activity change, negative = inhibition, hits mostly inhibitors; hit rate 1.6% among 410,000; AID 624417; also: % is scaled to controls: 0 for no effect and ±100 for the full control effect; nearly all actives have a fitted effect of over 55% in size
Target sequence (P43220 whole entry, looked up): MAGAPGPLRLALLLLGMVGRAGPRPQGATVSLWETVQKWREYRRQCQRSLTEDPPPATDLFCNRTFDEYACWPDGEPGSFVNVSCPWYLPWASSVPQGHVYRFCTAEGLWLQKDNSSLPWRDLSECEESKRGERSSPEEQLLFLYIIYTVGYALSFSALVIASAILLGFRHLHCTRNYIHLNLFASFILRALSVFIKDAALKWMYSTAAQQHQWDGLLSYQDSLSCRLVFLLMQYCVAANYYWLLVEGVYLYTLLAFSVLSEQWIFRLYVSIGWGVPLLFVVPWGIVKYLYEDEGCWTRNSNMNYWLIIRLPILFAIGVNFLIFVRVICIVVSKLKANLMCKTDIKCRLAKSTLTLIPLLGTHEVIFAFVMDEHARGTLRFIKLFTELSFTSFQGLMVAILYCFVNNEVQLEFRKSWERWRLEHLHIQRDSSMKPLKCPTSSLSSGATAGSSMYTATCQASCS
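GLP-1R inverse agonism mode: basal reporter luminescence in engineered HEK293 cells measured after one day of compound exposure at 37 deg C, with a 12 min room-temperature detection step.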
GLP1R ag – GLP-1 receptor (human) agonism; AID 624172; HEK293 GLP-1R CRE-luciferase, luminescence, 4-6 h; cells express a hypersensitive GLP-1R form; Potency, µM (doses to about 45.6 µM), for inactives: top-dose activation, most hits filed as activators; P43220; hit rate 0.007% among 380,000; also: % of control where 0% means no effect
PTHR1 ag – agonists of human PTHR1 parathyroid hormone receptor; Potency, µM (titrated, usually from 115 µM), for the others: at the top dose activation, usual class: activators; HEK293 GP2 PTHR1 cells, GloSensor cAMP luminescence, 1 h; hit rate 0.075% among 410,000; Q03431; also: nearly all actives have a fitted effect of over 55% in size
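HEK-293-derived GP2 cells expressing PTHR1 and a GloSensor cAMP reporter, 3,000/well, plated overnight, given luciferin plus IBMX (each 0.5 mM as added) for 1 h at 37 °C, then compound for 1 h at 37 °C. Luminescence was read after 15 min at room temperature.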
GLP1R cytotox – cytotoxicity counter-screen for GLP-1 receptor inverse agonists | HEK293 cAMP-luciferase reporter cells, luminescence, 24 h | hit rate 0.13% among 410,000 | AID 624418 | Potency, µM (highest dose often 38.3 µM), for inactives: at the top dose activity change, negative = inhibition, actives largely listed as inhibitors;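 also: loss of luciferase light is scored as toxicity; % is scaled to controls: 0 for no effect and ±100 for the full control effect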
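Seeding density was 200 cells/uL; after overnight-length (12 h) culture, 23 nL compounds went on for 24 h at 37 °C. Readout used a luciferase detection reagent, luminescence taken after 12 min at room temperature.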
* = called active by the depositor; i = inactive; u = inconclusive; x = no result given; [ ] = remark or other dose. Calls follow the shape of the dose curve; as a rule, active = well fitted curve in the direction sought with a large enough effect; inconclusive = small, poorly fitted or top-dose-only effect, or another doubt; inactive = no such curve, though single readings can be large; an effect the other way counts as inactive or inconclusive. Potency is read from the fitted curve at half-maximal effect.

SMILES | GLP1R inv ag | GLP1R ag | PTHR1 ag | GLP1R cytotox
Cc1cccc(CCNC(=O)c2ccc3c(c2)nc2n3CCCCC2)c1 | u | x | -80% | -10%
COc1ccc(N2CCN(C(=S)NC(=O)c3cccs3)CC2)c([N+](=O)[O-])c1 | u | 9% | -12% | u
N#CC1(Cc2ccccc2)c2ccccc2C=CN1C(=O)c1ccccc1 (centres undefined) | 8.9µM* | -6% | -10%[57.5 µM] | 8%
COc1cccc(NC(=O)Cn2c(=O)n(CCCCC(=O)NCc3ccc4c(c3)OCO4)c(=O)c3ccccc32)c1 | -2% | -3% | -16% | -10%
Cc1cccc(N(Cc2ccccc2)C(=O)CCl)c1 | 10µM* | 1% | -51% | -27%
CCc1ncc(C(O)c2ccc(Cl)cc2)n1Cc1ccccc1 (centres undefined) | 8.9µM* | -8% | -19% | -4%
CCCCCOc1ccc(Br)cc1/C(C)=N/NC1=NCCN1 | 2.2µM* | 1% | -6%[57.5 µM] | u
CC1CCN(C(c2ccccc2)c2sc3nc(-c4ccco4)nn3c2O)CC1 (centres undefined) | -24% | x | i | -9%
Cc1c(N2C(=O)/C(=C/c3ccccc3)SC2=S)c(=O)n(-c2ccccc2)n1C | u | -13% | i | -22%
Cc1cc(C(=O)N/N=C/c2ccc(OCc3ccccc3)cc2)c(C)o1 | 11µM* | 15% | -12% | -21%
COc1cccc(Nc2ccc3cc(S(=O)(=O)N4CCC(C)CC4)ccc3n2)c1 | u | x | i | 1%
CSc1ccc(CCNC(=O)NCc2noc3ccccc23)cc1 | u | x | -23% | 4%
Cc1noc(C)c1C(=O)OCC(=O)c1c[nH]c2ccccc12 | 5% | 11% | -10% | -16%
CCCCNC(=O)c1ccccc1NC(=O)CCSc1ccccc1 | 10µM* | 24% | -21%[57.5 µM] | 5%
CC(C)(C)CC(C)(C)NCC(O)COc1c(F)cc(Br)cc1F (centres undefined) | 10µM* | -20% | -12% | -5%
COc1ccccc1NS(=O)(=O)c1cccc(NC(=O)Nc2ccccc2)c1 | 5.6µM* | -10% | -24% | u
COC(CNC(=O)C1CCCN1C(=O)OCc1ccccc1)OC (centres undefined) | 4% | 7% | -22% | -19%
COc1ccc(Cn2c(O)c(C=Nc3ccc(O)cc3)c3ccccc3c2=O)cc1 | 8.9µM* | 0% | -3% | -4%
O=C1CC(c2ccccc2)Sc2ccccc2N1Cc1ccc(F)cc1 (centres undefined) | u | 4% | -30% | 3%
COc1ccc(C)cc1NC(=O)Nc1ccccc1OCc1cc(=O)n2ccccc2n1 | -8% | x | -51% | 2%
COc1ccc(OC)c(CNC(=O)Nc2cn(CC(C)C)c(=O)c3ccccc23)c1 | 11% | 19% | -1% | 3%
CCOC(=O)C1=C(CNCc2ccccc2Cl)NC(=O)NC1c1cccc([N+](=O)[O-])c1 (centres undefined) | u | 13% | -41% | -5%
CCOC(=O)C1CCN(C(=O)Cn2nc(CC)n3c(cc4sccc43)c2=O)CC1 | u | x | -52% | -6%
O=S(=O)(c1cccs1)N1CCN(CC(O)COc2cc(Cl)ccc2Cl)CC1 (centres undefined) | 7.9µM* | 1% | -9%[57.5 µM] | -28%
Cc1cc2c(cc1S(=O)(=O)CCC(=O)N1CCCCC1C)OCC(=O)N2 (centres undefined) | 16% | -2% | i | -5%
SMILES | GLP1R inv ag | GLP1R ag | PTHR1 ag | GLP1R cytotox
COc1ccc(C(CNC(=O)c2ccc(S(=O)(=O)N(C)C)cc2)N(C)C)cc1 (centres undefined) | 2% | 12% | -12% | -1%
CCOc1ccccc1N=C1SC(CC(=O)Nc2ccc(OC)cc2OC)C(=O)N1CCC1=CCCCC1 (centres undefined) | 2.8µM* | 0% | -19% | 2%
CC[n+]1c(/C=C/c2c[nH]c3ccccc23)ccc2cc(C)ccc21 | 10µM* | -7% | -17% | u
CC(Nc1nc(-c2ccncc2)nc2ccccc12)c1ccccc1 (centres undefined) | 7.1µM* | u | -4% | 11%
CN(C)c1ccc(N=Nc2ccccc2Br)cc1 | u | -4% | -86% | u
Cc1ccc2c(c1)N(C(=O)N1CCC(C(=O)NCCc3ccc(Cl)cc3)CC1)CC(C)O2 (centres undefined) | 6% | x | -36% | -7%
CCCC(c1nnnn1CC1CCCO1)N1CCN(c2nc3ccccc3s2)CC1 (centres undefined) | u | 6% | -51%[57.5 µM] | -1%
CC12CCC(=O)N1C(C(=O)Nc1nc3ccc(Cl)cc3s1)CS2 (centres undefined) | 2.8µM* | 16% | -60% | -3%
Cc1cc(C)c2nc(N3CCC(C(=O)N4CCN(C(=O)c5ccco5)CC4)CC3)sc2c1 | 7.9µM* | 2% | -33% | -2%
Cc1ccc2c(c1)C(=O)C(=O)N2Cc1ccc(OC(C)C)cc1 | 1.1µM* | x | 0% | u
O=C(CSc1nnc2[nH]c(=O)cc(-c3ccccc3)n12)Nc1cc(C(F)(F)F)ccc1Cl | 5% | x | -42% | 1%
Cc1ccc(Cl)cc1N1CCN(C(=O)c2ccc3c(c2)N(Cc2ccc(F)cc2)CCS3)CC1 | u | x | i | 0%
CC(C)Oc1ccc(S(=O)(=O)N2CCCCC2)cc1NC(=O)C1=COCCO1 | u | -12% | -55% | -1%
COc1ccccc1CC(=O)N(Cc1ccccc1)c1ccc(C)cc1 | 8.9µM* | 12% | i | -20%
CC(C)CNC(=S)N1CCC(Cc2ccccc2)CC1 | 3.2µM* | 0% | -9% | u
CS(=O)(=O)Cc1ccc(C(=O)N2CCCC2c2cccs2)cc1 (centres undefined) | -1% | 4% | i | -3%
O=C(OCc1cn([C@@H]2CN(C(=O)C3CCCCC3)[C@@H](c3ccccc3)C[C@H]2O)nn1)c1ccccc1 | -4% | -4% | -16% | -13%
O=C(C1COc2ccccc2O1)N1CCN(c2ccccc2O)CC1 (centres undefined) | -28% | 4% | -17% | 2%
CCN(CC)C(=O)C1CCCN(c2ccc([N+](=O)[O-])cc2/C=N/NC(=O)c2cccc(Br)c2)C1 (centres undefined) | 2µM* | -13% | i | -19%
CC(NCC(O)COCCC12CC3CC(CC(C3)C1)C2)c1ccccc1 (centres undefined) | 11µM* | -5% | i | u
Cc1ccc(C2N(c3ccc(Cl)cc3)C(=O)N3CCCN23)cc1 (centres undefined) | 10µM* | 8% | -10% | -8%
CCc1ccc(-n2nc(C)c3c(C(=O)Nc4cccc(C(F)(F)F)c4)cc(C)nc32)cc1 | 2.2µM* | x | -43% | -27%
C=CCNC(=O)N1CCc2[nH]c3ccc(F)cc3c2C1 | -2% | 6% | i | 2%
